Among the data in PubChem BioAssay (NCATS) are Potency and viability values, retold here.

Assay [1] is described as follows: Quantitative High-Throughput drug screen in 47 multiple myeloma cell lines against the NCATS MIPE library collection: MM1R_ATCC cell viability assay (AID 1918981). Note: nearly all actives have a fitted effect of over 35% in size. The essentials: (§1)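 Inhibition of viability over 48 h was scored by ATP content (CellTiter-Glo) in 500-cell wells. Zero and full viability were defined by media-only and DMSO-only wells.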
A short description of assay [2]: Quantitative High-Throughput drug screen in 47 multiple myeloma cell lines against the NCATS MIPE library collection: LP1_DSMZ cell viability assay (AID 1918982). Note: nearly all actives have a fitted effect of over 35% in size. The essentials:
as §1

Assay [3] can be described thus: Quantitative High-Throughput drug screen in 47 multiple myeloma cell lines against the NCATS MIPE library collection: KMS28PE_JCRB cell viability assay (AID 1918983). Note: nearly all actives have a fitted effect of over 35% in size. The essentials: as §1
A short description of assay [4]: Quantitative High-Throughput drug screen in 47 multiple myeloma cell lines against the NCATS MIPE library collection: KMS34_JCRB cell viability assay (AID 1918985). Note: nearly all actives have a fitted effect of over 40% in size. Note: potency is the fitted concentration of half-maximal effect. Summed up: as §1
The nature of assay [5]: Quantitative High-Throughput drug screen in 47 multiple myeloma cell lines against the NCATS MIPE library collection: SKMM1_PLB cell viability assay (AID 1919863). Note: nearly all actives have a fitted effect of over 35% in size. Note: potency is the fitted concentration of half-maximal effect. The note with it: SKMM1 myeloma viability, CellTiter-Glo ATP, 48 h; viability: stronger effect = lower value. Summed up: as §1
On the technique in general: In ATP-based viability assays light output follows the ATP content of the culture.

Assay [6] is described as follows: Quantitative High-Throughput drug screen in 47 multiple myeloma cell lines against the NCATS MIPE library collection: L363_DSMZ cell viability assay (AID 1918984). Note: nearly all actives have a fitted effect of over 40% in size. Note: potency is the fitted concentration of half-maximal effect. Summed up: as §1
A short description of assay [7]: Quantitative High-Throughput drug screen in 47 multiple myeloma cell lines against the NCATS MIPE library collection: OPM1_PLB cell viability assay (AID 1918989). Note: nearly all actives have a fitted effect of over 40% in size. Note: potency is the fitted concentration of half-maximal effect. The essentials: as §1
A short description of assay [8]: Quantitative High-Throughput drug screen in 47 multiple myeloma cell lines against the NCATS MIPE library collection: OCIMY7_PLB cell viability assay (AID 1918987). Note: nearly all actives have a fitted effect of over 65% in size. Note: potency is the fitted concentration of half-maximal effect. Conditions: OCI-MY7 myeloma viability, CellTiter-Glo ATP, 48 h; viability (% of DMSO): at 45.8 µM (top of the series). The essentials:
as §1

Assay [9] is described as follows: Quantitative High-Throughput drug screen in 47 multiple myeloma cell lines against the NCATS MIPE library collection: OCIMY5_PLB cell viability assay (AID 1918988). Note: nearly all actives have a fitted effect of over 65% in size. Note: potency is the fitted concentration of half-maximal effect. The essentials:
as §1

Assay [10] is described as follows: Quantitative High-Throughput drug screen in 47 multiple myeloma cell lines against the NCATS MIPE library collection: MM1S_ATCC cell viability assay (AID 1918980). Note: nearly all actives have a fitted effect of over 45% in size. Note: potency is the fitted concentration of half-maximal effect. Summed up:
as §1

Results filed as inconclusive are left out. Unmarked numbers belong to inactive results. Calls of active or inactive are those of the source. Calls come from the whole dose curve; as a rule, active = well fitted cell-killing curve with a large enough effect; inconclusive = small, poorly fitted or top-dose-only effect, or effect the other way; inactive = no such curve, though single readings can be large or run the other way.

As for `C[C@H](O)[C@@H]1C(=O)N2C(C(=O)O)=C(S[C@@H]3CN[C@H](CNS(N)(=O)=O)C3)[C@@H](C)[C@@H]12`, the Potency entry in [1], in assay [2], in [3] and in assay [4] was “inactive” throughout. The viability in assay [5] is 105%.

Turning to `CC1(C)CC(O)CC(C)(C)N1[O]`, the Potency entry in assay [1], in assay [2], in assay [6] and in assay [7] was “inactive” throughout.

With `COC1=C(OC)C(=O)C(CC=C(C)CCC=C(C)CCC=C(C)CCC=C(C)CCC=C(C)CCC=C(C)CCC=C(C)CCC=C(C)CCC=C(C)CCC=C(C)C)=C(C)C1=O`, the Potency result in assay [1], in [2], in [3], in [4], in [8] and in [7] was “inactive” each time. Moreover, in assay [5], the viability is 99.4%.

As for `O=C1c2c(O)cccc2[C@@H]([C@@H]2O[C@H](CO)[C@@H](O)[C@H](O)[C@H]2O)c2cc(CO)cc(O)c21`, the Potency result in [1], in assay [2], in assay [3], in assay [4] and in [8] was “inactive” each time. Further, the viability in [5] is 153%.

In the case of `Nc1ccn(C2CO[C@H](CO)O2)c(=O)n1` (stereo partly drawn), the Potency result in assay [1], in assay [2], in assay [3] and in assay [6] was “inactive” each time.

Consider `CCN(C(=O)c1c(O)c2c(Cl)cccc2n(C)c1=O)c1ccccc1`, for which the Potency entry in assay [1], in [2], in [3], in assay [6], in [8] and in [7] was “inactive” each time.

For `Nc1nc(=O)n([C@H]2CSC(CO)O2)cc1F` (stereo partly drawn), the Potency result in assay [1], in [2], in assay [3] and in assay [6] was “inactive” each time. For the same compound, in [5], the viability was 114%.

Take `C[C@@H]1[C@H](C)CC[C@]2(C(=O)O)CC[C@]3(C)C(=CC[C@@H]4[C@@]5(C)C[C@@H](O)[C@H](O)[C@@](C)(CO)[C@H]5CC[C@]43C)[C@@H]12`: the Potency entry in assay [1], in [2], in assay [3], in assay [4], in assay [9] and in [7] was “inactive” in each case.

`COC(=O)[C@@H]1CC2=CC(=O)CC[C@]2(C)[C@@]23O[C@@H]2C[C@@]2(C)[C@H](CC[C@@]24CCC(=O)O4)[C@@H]13`: the Potency entry in assay [1], in assay [2], in [3], in [4] and in assay [7] was “inactive” each time.

As to `C#C[C@]1(O)CC[C@@H]2[C@@H]3CCC4=CC(=O)CC[C@@H]4[C@H]3CC[C@@]21CC`, the Potency result in [1], in assay [2], in assay [3], in [4] and in [8] was “inactive” in each case. Moreover, the results for the Potency in assay [6] and in assay [9] were 8.3 nM (active) and 18700 nM (active), respectively.

`C[C@@H]1C(=O)O[C@H]2CC34[C@H]5C[C@@H](C(C)(C)C)C36[C@H](OC(=O)[C@@H]6O)O[C@@]4(C(=O)O5)[C@]21O` (stereo partly drawn): the Potency result in [1], in assay [3] and in assay [4] was “inactive” each time.

On to `CCCCC(=O)O[C@]1(C(=O)CO)[C@@H](C)C[C@H]2[C@@H]3CCC4=CC(=O)C=C[C@]4(C)[C@@]3(F)[C@@H](O)C[C@@]21C`, for which the Potency entry in assay [1] and in assay [3] was “inactive” in each case. Besides, the Potency is 37.2 nM (active) in assay [4], 9.3 nM (active) in assay [9] and 37.2 nM (active) in assay [7]. Moreover, in [5], the viability was 122%.

For `O=C(O)c1ccc(Nc2ncc3c(n2)-c2ccc(Cl)cc2C(c2c(F)cccc2F)=NC3)cc1`, the Potency in assay [10] was 18700 nM (active); in [8] it was 209 nM (active); in [9] it was 332 nM (active); in assay [7] it was 5900 nM (active).

For the compound `COc1cc2c(cc1O)CCC1C2CC[C@@]2(C)C1CC[C@@H]2O` (stereo partly drawn), the Potency was 4690 nM (active) in [10]; 2090 nM (active) in assay [4]; 469 nM (active) in assay [8]; 1180 nM (active) in assay [9]; 5260 nM (active) in [7]; 833 nM (active) in [5].

Turning to `OCCN1C[C@H](O)[C@@H](O)[C@H](O)[C@@H]1CO`, the Potency result in assay [1], in [2], in [6], in assay [4] and in assay [7] was “inactive” in each case. In [5], the viability is 126%.

As to `CC[C@H]1OC(=O)[C@H](C)[C@@H](O[C@H]2C[C@@](C)(OC)[C@@H](O)[C@H](C)O2)[C@H](C)[C@@H](O[C@@H]2O[C@H](C)C[C@H](N(C)C)[C@@H]2O)[C@](C)(OC)C[C@@H](C)C(=O)[C@H](C)[C@@H](O)[C@]1(C)O`, the Potency result in [1], in assay [2], in [3], in [6], in assay [8] and in [7] was “inactive” each time. Further, the Potency in assay [5] is 105 nM (active).

Turning to `Cn1cc(C[C@@H](N)C(=O)O)c2ccccc21`, the Potency entry in assay [10], in [9] and in [7] was “inactive” throughout. The Potency is 4570 nM (active) in assay [4] and 7240 nM (active) in assay [5].

Regarding `CN[C@H](CC(C)C)C(=O)N[C@H]1C(=O)N[C@@H](CC(N)=O)C(=O)N[C@@H]2C(=O)N[C@H]3C(=O)N[C@H](C(=O)N[C@H](C(=O)O)c4cc(O)cc(O)c4-c4cc3ccc4O)[C@H](O)c3ccc(c(Cl)c3)Oc3cc2cc(c3O[C@@H]2O[C@H](CO)[C@@H](O)[C@H](O)[C@@H]2O[C@H]2C[C@](C)(N)[C@H](O)[C@H](C)O2)Oc2ccc(cc2Cl)[C@H]1O`, the Potency entry in [1], in assay [2], in assay [3], in assay [4] and in assay [9] was “inactive” throughout. Further, the viability in assay [5] was 122%.

In general, viability refers to a read-out of living cells in per cent, often relative to untreated cells.
